# ± gives the standard deviation of the averaged measurements. In all, about 33,000 sequences were measured (“E-score (dimensionless, -0.5 to 0.5)”: median about -0.049, highest 2% from about 0.37 on). What follows is part of a selection rich in the highest values, with near analogues and random picks from the rest.
# System: T1, PmTbr T-box DNA-binding domain (GST fusion)
# T1 sequence: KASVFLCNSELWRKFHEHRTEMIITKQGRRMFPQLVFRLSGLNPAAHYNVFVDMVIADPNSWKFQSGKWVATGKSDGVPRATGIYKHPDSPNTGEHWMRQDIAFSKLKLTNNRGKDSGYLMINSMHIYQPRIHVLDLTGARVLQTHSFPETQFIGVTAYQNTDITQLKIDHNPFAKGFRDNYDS
# Assay: PBM E-score of 8-mer (E-score (dimensionless, -0.5 to 0.5)); Tbr is Tbrain of the sea star Patiria miniata (Pm) or the sea urchin Strongylocentrotus purpuratus (Sp); higher = stronger binding preference
# Conditions: the construct has about 5 more residues each side
# Method: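 Universal protein-binding microarray (Agilent AMADID 016060, 60-bp probes with a 35-bp variable region) incubated with 200 nM GST-fused Patiria miniata Tbr T-box DNA-binding domain (residues 272-466) in PBS pH 7.5. Scored for every ungapped 8-mer (given with its reverse complement) by the Universal PBM Analysis Suite as E-score (modified Wilcoxon-Mann-Whitney enrichment, range -0.5 to 0.5; >0.45 counts as bound) and Z-score of median probe intensity. Two replicate arrays (datasets 1 and 2).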
# 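Note: 200 nM protein in PBS on universal arrays averaged over duplicate arrays.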
row,Sequence,PBM E-score of 8-mer
1,CTGTTCTC,0.0542 ± 0.017
2,AACTAGGC,-0.0964 ± 0.044
3,CTAGCAAG,0.0488 ± 0.014
4,AATAGACT,-0.175 ± 0.072
5,GGCACCAC,0.225 ± 0.022
6,AGTTGTTA,0.388 ± 0.011
7,TAGTGAAA,0.144 ± 0.048
8,GCCTCTTA,-0.0658 ± 0.019
9,ATCTCAAC,0.0437 ± 0.036
10,GCGTGAGA,0.368 ± 0.021
11,ACACCCAA,0.368 ± 0.035
12,AGTGTGAT,0.463 ± 0.0063
13,CAAGTGTA,0.178 ± 0.035
14,CTAGGTCC,-0.13 ± 0.071
15,CGGTGGGA,-0.0368 ± 0.0018
16,AAAAGTGC,0.2475 ± 0.00082
17,CACCTGAG,0.37535 ± 0.00034
18,ACGTGTAG,0.118 ± 0.015
19,ACACACAA,0.0649 ± 0.066
20,CCACCACC,0.107 ± 0.044
21,TCAAATCA,-0.159 ± 0.042
22,CTCTCACC,0.383 ± 0.0077
23,GATTCACC,-0.167 ± 0.0053
24,GATCGAAC,-0.0822 ± 0.031
25,GAGCTAGA,-0.00238 ± 0.087
26,GATTTGGC,0.249 ± 0.01

row,Sequence,PBM E-score of 8-mer
1,ACGTGTGA,0.4818 ± 0.0022
2,CTTCTCGC,0.229 ± 0.027
3,ACCTCACA,0.423 ± 0.0099
4,AACCTATA,-0.0111 ± 0.13
5,CGAGTGCA,-0.0272 ± 0.087
6,CGGCAGAG,0.00638 ± 0.076
7,GATACTTA,-0.121 ± 0.055
8,GGCGACAA,0.3812 ± 0.0024
9,AGATTCGG,-0.173 ± 0.036
10,GAGGGTGA,0.279 ± 0.005
11,ACAGACAT,0.0773 ± 0.016
12,ACGAGAGG,0.0873 ± 0.05
13,GGTACGAC,-0.0493 ± 0.042
14,AAGACATT,-0.203 ± 0.097
15,CTGTTGAA,-0.0551 ± 0.1
16,CGCAAAAC,0.0965 ± 0.0024
17,CCCGATTA,0.0524 ± 0.024
18,ACACGTTG,0.374 ± 0.0049
19,ACCTATTG,0.129 ± 0.034
20,AGTGCGAG,0.405 ± 0.021
21,AGCAACAT,-0.000465 ± 0.079
22,ACCGTCAC,0.288 ± 0.0081
23,CTCACGCA,0.306 ± 0.019
24,AAGGCCAT,-0.225 ± 0.0052
25,TACTTGAA,-0.262 ± 0.037
26,GTGCGAAA,0.4814 ± 0.0014

row,Sequence,PBM E-score of 8-mer
1,ACAAGGTC,0.1572 ± 0.00086
2,AAACATTC,-0.0525 ± 0.037
3,ACACCTCA,0.47047 ± 0.00026
4,AGATGGAC,-0.281 ± 0.02
5,ATGTCGAA,-0.0919 ± 0.073
6,AATGCTCC,-0.0523 ± 0.0048
7,CGGGCAAG,-0.0794 ± 0.036
8,ATCACTAG,0.0709 ± 0.015
9,GCAGACAA,-0.0224 ± 0.054
10,AGCTATAA,-0.182 ± 0.011
11,ATCACAGC,0.211 ± 0.024
12,GTGTTAAC,0.438 ± 0.017
13,CCCCTAAG,-0.0688 ± 0.042
14,GAGGTGCA,0.367 ± 0.0099
15,GGTGCCAC,0.398 ± 0.015
16,ACACTTAC,0.412 ± 0.0079
17,ACCCCGCC,0.119 ± 0.051
18,CACCTAAC,0.408 ± 0.028
19,ATGTGATA,0.298 ± 0.048
20,AGCACCTC,0.4279 ± 0.0012
21,GTAGAGCA,-0.196 ± 0.024
22,CTTGACAC,0.43 ± 0.023
23,CGAATTCC,-0.164 ± 0.079
24,AAGTGCTC,0.0187 ± 0.018
25,CAGGTGTA,0.3628 ± 0.0011
26,CAGCGATA,0.0152 ± 0.0054

row,Sequence,PBM E-score of 8-mer
1,CGCGACAA,0.336 ± 0.0038
2,ACGGTGAT,0.202 ± 0.0041
3,CACACCGC,0.334 ± 0.027
4,AAGACACC,0.3306 ± 0.0024
5,TGATACAA,0.126 ± 0.037
6,AGTGTGTC,0.248 ± 0.0093
7,ACGAAACG,0.16 ± 0.01
8,AAAGGTCC,0.011 ± 0.046
9,CGTCGCAC,0.332 ± 0.021
10,GTAACACA,0.3374 ± 0.0018
11,AAGTGTCA,0.4726 ± 0.0035
12,CTCGACAG,0.244 ± 0.018
13,GATCCTGA,-0.144 ± 0.049
14,ACTGTCAC,0.392 ± 0.018
15,CAGCCCTG,-0.294 ± 0.015
16,GCTAAGGA,-0.08306 ± 0.00035
17,CGGTTAGA,-0.182 ± 0.026
18,GCTGGCAC,0.234 ± 0.064
19,GACAGCGC,0.0941 ± 0.072
20,AACATGAT,-0.0409 ± 0.098
21,CTTGTTAA,0.236 ± 0.09
22,GGTTCATA,0.0267 ± 0.028
23,CAGCAATC,-0.21244 ± 7.8e-05
24,CTGACAGC,0.289 ± 0.011
25,AGTGTTCC,0.0364 ± 0.038
26,CACACAGG,0.119 ± 0.044

row,Sequence,PBM E-score of 8-mer
1,AATCAACA,0.231 ± 0.033
2,ACTTAAAG,0.0623 ± 0.041
3,GGGCCAAA,-0.228 ± 0.029
4,GGTGCAAC,0.299 ± 0.033
5,ACGCTTCT,0.106 ± 0.035
6,AATGGACA,0.0325 ± 0.009
7,GAGCGAAC,0.0537 ± 0.089
8,AGTGAGGG,-0.0175 ± 0.1
9,AGTGACGA,0.358 ± 0.016
10,ACACATTA,0.264 ± 0.008
11,AGTGCGTC,-0.147 ± 0.029
12,AACCTTTC,-0.105 ± 0.047
13,TAATTCAA,-0.292 ± 0.037
14,CTTATCAC,0.331 ± 0.023
15,CGCTTCAG,-0.0405 ± 0.068
16,ACTGTCAT,0.163 ± 0.037
17,CGCACCTC,0.46 ± 0.012
18,CAGTGGTA,-0.0733 ± 0.022
19,ACCCCCCT,-0.152 ± 0.11
20,GTTGACAA,0.3821 ± 0.0035
21,GGGTGTTA,0.4737 ± 0.00077
22,ACACCTTG,0.481 ± 0.0055
23,TAATGCGA,0.0983 ± 0.054
24,AGGGAACG,0.0301 ± 0.15
25,CTCCTCAA,-0.204 ± 0.024
26,ATGACACA,0.314 ± 0.0075

row,Sequence,PBM E-score of 8-mer
1,ATGGAGGA,-0.217 ± 0.015
2,AGTGTTAA,0.433 ± 0.017
3,ACGACACT,0.298 ± 0.0045
4,CTTCACAC,0.4785 ± 0.0022
5,CGGTGGGC,-0.131 ± 0.04
6,CACTCTAG,0.223 ± 0.0029
7,GGACTTGA,-0.145 ± 0.015
8,CTACAGAA,0.0244 ± 0.029
9,GGCTAACA,0.179 ± 0.019
10,CTACAGAG,-0.187 ± 0.022
11,AAAATTCT,-0.1 ± 0.051
12,CTCTAACC,-0.103 ± 0.089
13,GAGTGACC,-0.0846 ± 0.0063
14,CACATTGG,0.281 ± 0.053
15,CACTTGTC,0.402 ± 0.0079
16,AATTCGCT,0.00911 ± 0.0077
17,CACCTCGA,0.4483 ± 0.002
18,GAGTGTCA,0.436 ± 0.0041
19,CAGGTGAG,0.422 ± 0.007
20,ATGTGTTC,0.156 ± 0.025
21,CACAGCCG,-0.0675 ± 0.11
22,TGGTGCAA,0.192 ± 0.012
23,AGTAGGTG,0.4125 ± 0.00071
24,ACATCGTA,-0.0767 ± 0.038
25,CACGGTCG,0.0491 ± 0.014
26,ATTCGCAC,0.4784 ± 0.002

row,Sequence,PBM E-score of 8-mer
1,ACACATAT,0.386 ± 0.0052
2,GATCGCGC,0.289 ± 0.018
3,AATTCACA,0.2798 ± 0.0014
4,CGAGTGCG,0.225 ± 0.033
5,GCCACCCC,0.208 ± 0.0084
6,CTTCGCCC,-0.0791 ± 0.096
7,ATGACAAC,0.241 ± 0.054
8,CACCTCAC,0.4504 ± 0.0025
9,CACCACCA,0.201 ± 0.034
10,GCACTAGC,0.0942 ± 0.018
11,GGAGAGCC,-0.27 ± 0.039
12,ATGTTGGA,-0.0683 ± 0.0083
13,ATTAGGTG,0.374 ± 0.0089
14,ATAACACC,0.465 ± 0.0066
15,GCTGGTTA,-0.0863 ± 0.064
16,GATGGCGA,0.1142 ± 0.00067
17,GGAGCTCA,-0.0734 ± 0.021
18,ATAGACTG,-0.0183 ± 0.043
19,CCACCTAG,0.264 ± 0.0049
20,CTGTCGAA,0.125 ± 0.0096
21,CAATATCG,0.06478 ± 0.00031

# From the supplement of paper PMC4166925
